Data taken from PubChem BioAssay (NCATS).
Inconclusive results are not listed. Active and inactive are the calls of the source. Calls follow the shape of the dose curve; as a rule, active = well fitted inhibition curve with a large enough effect; inconclusive = small, poorly fitted or top-dose-only effect; inactive = no such curve, though single readings can be large or run the other way.

experiment: Tertiary RLuc qRT-PCR qHTS assay for Zika virus inhibitors (AID 1347169); conditions: infected Vero cells, reporter luminescence, 48-72 h; series mostly up to 45.9 µM; activity change, negative = inhibition: at the top concentration; also: nearly all actives have a fitted effect of over 55% in size; as to activity change, negative = inhibition: top concentration of the series differs between compounds
From the text: Avindra Nath, Ph.D., National Institute of Neurological Disorders and Stroke (NINDS), Bethesda, MD
Radhakrishnan Padmanabhan, Ph.D., Georgetown University (GU), Washington D.C.
Zika Virus causes congenital defects, including microcephaly and is associated with Guillain-Barre syndrome, eningoencephalitis and myelitis in infected adult. […] Using a target-based approach, we hope to establish a screening paradigm to uncover novel, cell-active NS2B-NS3 protease (Zika Virus) specific inhibitors from NCATS' collection of small molecules using qHTS.
Four assay panel was created to identify potential Zika Virus inhibitors. Namely, (1) GU unlinked NS2B-NS3 AMC tagged protease qHTS, (2) GU unlinked NS2B-NS3 Rhodamine tagged protease qHTS, (3) NINDS linked NS2B-NS3 AMC tagged protease qHTS, (4) NINDS linked NS2B-NS3 Rhodamine tagged protease qHTS. Identified inhibitors were re-acquired and tested against secondary confirmatory, orthogonal, and counterscreens to exclude nonspecific inhibition.
Early Translation Branch (ETB)
National Center for Advancing Translational Sciences (NCATS), Rockville, MD
National Institute of Health (NIH), Bethesda, Maryland
1536-well recombinant virus ZIKV-RLuc (Cambodian) Assay:
For a follow-up assay, we adapted a high throughput orthogonal assay in 1536-well plate format to use the recombinant virus ZIKV-RLuc, in Vero cells. Briefly, three microL of Vero cells derived from a green monkey cell line, were dispensed Multidrop Dispenser into a solid bottom white 1,536-well plate at a concentration of 1,000 cells per well. The plate was incubated overnight in a CO2 incubator at 37 degrees C. Compounds were delivered as a 23 nL DMSO solution by Kalypsys pintool transfer. Following compound transfer, 2 microL of ZIKV-RLuc was added at an MOI of 1-2 and incubated in a CO2 incubator for 48-72 hrs at 37 degrees C. After sufficient incubation of infected cells in test plates, live cell Renilla luciferase substrate (Promega) was added. The luminescence signal was measured after 1-1.5 hrs exposure to substrate in ViewLux reader.
% is scaled to controls: 0 for no effect and ±100 for the full control effect; potency is read from the fitted curve at half-maximal effect.

Row | SMILES | activity change, negative = inhibition | Potency
1 | Nc1ccc(-c2ccc3ccccc3n2)cc1 | 21.2% (inactive) | 
2 | COc1cc2c(CCNC(C)=O)c[nH]c2cc1O | -7.52% (inactive) | 
3 | C=CCN1CCc2c(cc(O)c(O)c2Br)[C@@H](c2ccccc2)C1 |  | 11.7 µM (active)
4 | Cc1nc(N=Nc2cc(S(=O)(=O)O)c3cc([N+](=O)[O-])cc(S(=O)(=O)O)c3c2)c(COP(=O)(O)O)c(C=O)c1O |  | inactive
5 | Cc1cccc(C(=O)NCN2CCN(c3ccccc3C#N)CC2)c1 | 8.69% (inactive) | 
6 | Cc1nc(N=Nc2ccc(S(=O)(=O)O)cc2S(=O)(=O)O)c(COP(=O)(O)O)c(C=O)c1O | 33.6% [at 5.25 µM] (inactive) | 
7 | Cn1c(=O)c2[nH]c(-c3ccc(S(=O)(=O)O)cc3)nc2n(C)c1=O | -3.92% (inactive) | 
8 | O=c1[nH]c(=S)[nH]c(-c2ccccc2)c1Cc1c(O)ccc2ccccc12 | -45.4% (inactive) | 
9 | Cn1cc(C(F)(F)F)nc1-c1ccc(OCC(O)CNCCOc2ccc(O)c(C(N)=O)c2)cc1 (stereo not given) | -22.4% (inactive) | 
10 | COc1ccccc1N1CCN(CCCNc2c(C)c(=O)n(C)c(=O)n2C)CC1 | 4.82% (inactive) | 
